Assay outcomes deposited in PubChem by National Center for Advancing Translational Sciences (NCATS).
An excerpt weighted towards active compounds, which were near 19% of everything screened.
TDP1 cell CPT – qHTS for Inhibitors of human tyrosyl-DNA phosphodiesterase 1 (TDP1): qHTS in cells in presence of CPT. AID 686979, 2013. chicken DT40 Tdp1-/-;hTDP1 cells + 20 nM CPT, ATP luminescence, 48 h. Potency, µM (highest dose often 46.2 µM), usual class: inhibitors. 420,000 compounds, 12% hits; note: nearly all actives have a fitted effect of over 55% in size
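Cell growth measured by CellTiter-Glo luminescence after a minimum 48 h, 37 C compound exposure with 20 nM CPT in Tdp1-knockout DT40 cells stably expressing hTDP1, seeded 400/well; qHTS titration format.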
HT1080 IDH1KD tx – qHTS for induction of synthetic lethality in tumor cells producing 2HG: qHTS for the HT-1080-IDH1KD cell line | 360,000 compounds, 2% hits | Potency, µM (series often up to 46.1 µM), most hits filed as cytotoxic | HT-1080 IDH1 knockdown viability, ATP luminescence, 48 h
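% activity derives from luminescence (CellTiter-Glo), normalised to DMSO and no-cell wells. HT-1080-IDH1KD cells, 750/well, had 48 h compound exposure at 37 °C.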
ELG1 repair inh – qHTS screen for small molecules that inhibit ELG1-dependent DNA repair in human embryonic kidney (HEK293T) cells expressing luciferase-tagged ELG1; AID 504467, 2011; 330,000 compounds, 2.3% hits; Potency, µM (titrated, usually from 46.1 µM), actives largely listed as inhibitors; HEK293T ELG1-luciferase reporter, luminescence, 16 h; DNA damage induced by 5-fluorouridine; note: nearly all actives have a fitted effect of over 55% in size
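Luminescence from the luciferase reporter, measured 30 min after ONE-Glo reagent at room temperature, was the read-out. Beforehand, 2,000 cells per well were exposed for 16 hr at 37 °C to 5-fluorouridine together with compound or vehicle.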
IL-1B inflam inh – qHTS for Inhibitors of Inflammasome Signaling: IL-1-beta AlphaLISA Primary Screen | AID 743279, 2014 | THP-1 LPS/ATP IL-1B secretion, AlphaLISA, 16 h; active compounds read low | activity change, % at 57.5 µM | 360,000 compounds, 4.7% hits; in the data active = activity change below about -50%; inconclusive = mostly about -30% to -49%
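Secreted IL-1B measured by AlphaLISA bead assay after 16 h compound exposure of THP-1 cells; compounds (final up to 57.5 uM) added 1 h before LPS (250 ng/mL) and ATP (1.25 mM) stimulation; lower signal means less secretion.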
TDP1 cell noCPT – qHTS for Inhibitors of human tyrosyl-DNA phosphodiesterase 1 (TDP1): qHTS in cells in absence of CPT | DT40 Tdp1-/- hTDP1 cells, no CPT, ATP luminescence, 48 h | Potency, µM (top dose mostly 46.2 µM), actives largely listed as inhibitors | 420,000 compounds, 15% hits; note: nearly all actives have a fitted effect of over 55% in size
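Chicken DT40 Tdp1-/- cells complemented with human TDP1, screened without camptothecin (DMSO vehicle only), 400 cells/well. Compounds pin-transferred, cells incubated at 37 °C for at least 48 hr. Growth read as ATP-dependent luminescence (CellTiter-Glo, 30 min at RT).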
HT1080NT lethal – qHTS for induction of synthetic lethality in tumor cells producing 2HG: qHTS for the HT-1080-NT fibrosarcoma cell line. HT-1080-NT fibrosarcoma viability, CellTiter-Glo ATP luminescence, 48 h. Potency, µM (series often up to 46.1 µM), actives largely listed as cytotoxic. 360,000 compounds, 1.6% hits. AID 686970, 2013;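 note: NT is the 2HG producing partner of a matched IDH1 knockdown line; nearly all actives have a fitted effect of over 55% in size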
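Toxicity toward the 2HG-producing NT line was scored as %Activity, normalised to DMSO and no-cell wells, from CellTiter-Glo luminescence after 48 hours' treatment.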
Of the large screens only hits and unclear results are named; the others gave an inactive call. Unless noted, calls come from the whole dose curve; as a rule, active = well fitted curve in the direction sought with a large enough effect; inconclusive = small, poorly fitted or top-dose-only effect, or another doubt; inactive = no such curve, though single readings can be large; an effect the other way counts as inactive or inconclusive.

O=C(COC(=O)c1ccccc1C(=O)c1ccccc1)Nc1ccc(SC(F)F)cc1	TDP1 cell CPT inconclusive, HT1080 IDH1KD tx inconclusive, ELG1 repair inh inconclusive, IL-1B inflam inh -77, TDP1 cell noCPT inconclusive
Cc1ccc(/C=C2/NC(=O)N(Cc3ccccc3)C2=O)o1	TDP1 cell CPT 16µM, TDP1 cell noCPT 23µM
Cc1ccccc1N1CCN(C2CCCN(C(=O)c3noc4c3CCCC4)C2)CC1 (stereo unspecified)	TDP1 cell CPT 9.2µM, TDP1 cell noCPT 8.2µM
Cn1c(N)c(C(=O)COC(=O)c2ccccc2C(=O)c2ccccc2)c(=O)n(C)c1=O	TDP1 cell CPT inconclusive
C#C[C@]1(OC(C)=O)CCC2C3CCC4=CC(=O)CCC4C3CC[C@]21C (stereo partly specified)	TDP1 cell CPT 0.21µM, TDP1 cell noCPT 16µM (no result: HT1080 IDH1KD tx, ELG1 repair inh, IL-1B inflam inh, HT1080NT lethal)
Cn1cccc1C(=O)Nc1nc(-c2ccccn2)cs1	TDP1 cell CPT 2.6µM, HT1080 IDH1KD tx inconclusive, ELG1 repair inh inconclusive, TDP1 cell noCPT 4.1µM, HT1080NT lethal inconclusive
COc1ccccc1NC(=O)Cc1nnc(SCC(=O)Nc2ccccc2F)n1C	TDP1 cell CPT 16µM, TDP1 cell noCPT inconclusive
COc1ccc(-c2ccc(N(C)C)cc2)cc1[C@H]1[C@@H]2C=CCC[C@@]2(C)C(=O)N1Cc1ccccc1	TDP1 cell CPT 29.1µM, HT1080 IDH1KD tx inconclusive, ELG1 repair inh inconclusive, TDP1 cell noCPT 20.6µM, HT1080NT lethal inconclusive
CC(C)OCCCNC(=O)C(NC(=O)c1ccc(Cl)cc1)C(C)C (stereo unspecified)	none
CN(C(=O)C(C)(C)C)C1c2c(ccc3ccccc23)OCC1CO (stereo unspecified)	TDP1 cell CPT inconclusive
Clc1cccc(Cl)c1/C=N/Nc1c(Cl)cncc1Cl	TDP1 cell CPT 2.1µM, HT1080 IDH1KD tx 5.2µM, ELG1 repair inh inconclusive, IL-1B inflam inh -82, TDP1 cell noCPT 3.3µM, HT1080NT lethal 2.3µM
CCOC(=O)c1c(NC(=O)C2COc3ccccc3O2)sc2c1CCN(Cc1ccccc1)C2 (stereo unspecified)	TDP1 cell CPT 23µM
CC1(C)CC(=Cc2ccccc2[N+](=O)[O-])C(=O)c2ccccc21	TDP1 cell noCPT 16µM (no result: ELG1 repair inh)
Cc1cc(C)n(-c2cc(N3CCN(C(=O)c4cccc(Br)c4)CC3)ccc2[N+](=O)[O-])n1	TDP1 cell CPT inconclusive, ELG1 repair inh inconclusive, IL-1B inflam inh inconclusive, TDP1 cell noCPT 21µM
CCOC(=O)c1c(NC(=O)C2CCCCC2)sc2c1CCN(CC)C2	TDP1 cell CPT inconclusive, IL-1B inflam inh inconclusive, TDP1 cell noCPT inconclusive
COc1cc(-c2cc3nc(NCCOc4ccccc4)ccn3n2)cc(OC)c1OC	TDP1 cell CPT 2.6µM, HT1080 IDH1KD tx 9.2µM, TDP1 cell noCPT 2.3µM, HT1080NT lethal 21µM (no result: ELG1 repair inh)
Cc1ccc(C(=O)NCC(=O)OCCCOC(=O)CNC(=O)c2ccc(C)c(C)c2)cc1C	none
c1ccc2oc(C3=NNC(=NC4CC4)SC3)cc2c1	TDP1 cell CPT inconclusive, ELG1 repair inh inconclusive, TDP1 cell noCPT inconclusive
CCOc1ccc(C(=O)N2CCCCCC2)cc1	none
Oc1c(N=NC(=S)Nc2ccccc2F)c2ccccc2n1Cc1cccc(Cl)c1	TDP1 cell CPT 6.51µM, ELG1 repair inh inconclusive, TDP1 cell noCPT 6.51µM, HT1080NT lethal inconclusive
Cc1cc(C(=O)N/N=C/c2cc(N=Nc3ccccc3)ccc2O)n[nH]1	TDP1 cell CPT 5.8µM, HT1080 IDH1KD tx inconclusive, ELG1 repair inh inconclusive, TDP1 cell noCPT 6.5µM, HT1080NT lethal inconclusive
CCC(C)N(C(=O)COC(=O)c1ccc(=O)n(Cc2ccccc2)n1)C1CCS(=O)(=O)C1 (stereo unspecified)	none
CCOC(=O)c1ccc(NC(=O)c2nc[nH]c2C(=O)NCCCCCNC(=O)OC(C)(C)C)cc1	TDP1 cell CPT inconclusive, ELG1 repair inh 16µM, TDP1 cell noCPT 18µM
CC(=O)NC1=NN(C(C)=O)C(C)(c2cccnc2)S1 (stereo unspecified)	HT1080 IDH1KD tx inconclusive
OCc1cnc(SCc2ccccc2)n1Cc1ccccc1	TDP1 cell CPT inconclusive, TDP1 cell noCPT 16.4µM
CC12CCC(C(=O)Nc3ccc(Cl)cc3)([C@H](Br)C1=O)C2(C)C (stereo partly specified)	TDP1 cell noCPT inconclusive (no result: IL-1B inflam inh)
CC(=O)OC1C2CCC1C([N+]1(C)CCCCC1)CC2 (stereo unspecified)	none
CCCCCc1ccc2cc(C#N)ccc2n1	none (no result: ELG1 repair inh)
Cc1[nH]n(-c2ccccc2)c(=O)c1/C=N/Nc1nncc(-c2ccccc2)n1	TDP1 cell CPT 1µM, HT1080 IDH1KD tx 0.79µM, ELG1 repair inh inconclusive, TDP1 cell noCPT 1µM, HT1080NT lethal 1.3µM
CCCCCC1C(=O)CCC1CC(=O)O (stereo unspecified)	none (no result: HT1080 IDH1KD tx, ELG1 repair inh, IL-1B inflam inh, HT1080NT lethal)
COc1ccc(-c2noc(CCCC(=O)NCC3CCCO3)n2)cc1 (stereo unspecified)	TDP1 cell noCPT inconclusive
COc1ccc(CCNCCC(c2ccccc2)c2ccccc2)cc1OC	TDP1 cell CPT 18µM, IL-1B inflam inh -54, TDP1 cell noCPT 18µM (no result: ELG1 repair inh)
Cc1ccccc1-c1cnc(C(O)c2ccc(C(C)(C)C)cc2)[nH]1 (stereo unspecified)	TDP1 cell CPT inconclusive, HT1080 IDH1KD tx inconclusive, TDP1 cell noCPT inconclusive, HT1080NT lethal inconclusive (no result: ELG1 repair inh)
O=c1[nH]ncc2c3ccccc3n(Cc3cccc(Cl)c3)c12	none
NC(=O)CC1C(=O)N(c2ccccc2)C(=S)N1NC(=O)c1ccccc1 (stereo unspecified)	ELG1 repair inh inconclusive
CC(=O)c1ccc(NC(=O)C(Cc2ccccc2)NS(=O)(=O)c2ccc3c(c2)CCC(=O)N3)cc1 (stereo unspecified)	none (no result: HT1080 IDH1KD tx, ELG1 repair inh, IL-1B inflam inh, HT1080NT lethal)
COc1cc2c(c(OC)c1OC)-c1c(cc3c(c1OC)OCO3)C1OC2[C@@H](C)[C@H]1C (stereo partly specified)	TDP1 cell CPT inconclusive, TDP1 cell noCPT inconclusive
COC(=O)C1(Cc2cc(-c3cccnc3)no2)CCN(C(=O)OC(C)(C)C)CC1	TDP1 cell CPT inconclusive, ELG1 repair inh inconclusive, TDP1 cell noCPT inconclusive
COc1ccc(OC)c(NC(=O)CSc2nc3ccccc3c(=O)n2CC2CCCO2)c1 (stereo unspecified)	ELG1 repair inh inconclusive
Cc1cccc(NC(=O)C(=O)NCC2CCCN2S(=O)(=O)c2cccs2)c1C (stereo unspecified)	TDP1 cell CPT 21µM, TDP1 cell noCPT inconclusive
CCOC(=O)[C@H]1[C@H]2COc3ccc(OC)cc3[C@@H]2N2C(=O)CN(Cc3ccccc3)C(=O)[C@@]12C	TDP1 cell noCPT inconclusive
Cn1nnc2c(N3CCN(c4cccc(Cl)c4)CC3)ncnc21	TDP1 cell CPT inconclusive, TDP1 cell noCPT 4.11µM (no result: HT1080 IDH1KD tx, ELG1 repair inh, IL-1B inflam inh, HT1080NT lethal)
